The source of these data is the OligoGym collection.
Also: reference of the scale not given here.

The target of the experiment is ELF2. As to the kind of experiment: pooled miR-30 sensor sort-seq; sequence = guide strand. As to conditions: shRNA.
As to TAATCTGGCACTTGGAACTGGC, the sensor-assay potency score (higher = more potent) is -0.333.
The same measure for TTTTATCTTGAAGTAGATCTAA: -0.166; for TTCTTCTGCCACATCTTGCATC: -0.811; for TTTATCTTGAAGTAGATCTAAA: -0.649.
The same measure for ATCATCATAAACCAGAACCTGG: -0.854.
With TTGAACTGATATACAAGCCTCT the figure was 0.343.
For the sequence TTGTTCTTCTGCCACATCTTGC, the sensor-assay potency score (higher = more potent) is -0.939.
The same measure for TGATATTCACAACTCTAGCTAC: -0.607.
The same measure for TGATTTTCTACTCCATTGCTGG: -0.423.
The same measure for TTGATTTTCTACTCCATTGCTG: 0.197; for TTTGTCATCATCTATGACCACT: -0.807.
On to TTTCACTTTTGTCATCATCTAT, for which the sensor-assay potency score (higher = more potent) was -0.516.
The same measure for TTTCACATCATGTTCTTGCTTT: 0.568; for TTGATAGTCTCATTACAGGTGT: -0.336.
